MITF primary: blocks human microphthalmia-associated transcription factor; AlphaScreen MITF homodimerization, bead proximity signal; AID 1259374; 0.91% of 650,000 active; O75030; inhibition, % at 2.6 µM; in the data active = inhibition above about 50%;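 note: 0% = vehicle wells with protein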
TEAD-YAP inh: TEAD-YAP interaction inhibition; HEK-TIYL cells, TEAD-Gal4/YAP UAS-luciferase luminescence; inhibition, % at 9.12 µM; 1.4% of 640,000 active; in the data active = inhibition above about 32%;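 note: 0% = median of test compound wells and 100% = reference inhibitor wells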
FBW7 activator: human FBW7 E3 ligase activation, primary screen; 0.13% of 650,000 active; Q969H0; AlphaScreen FBW7–phospho-cyclin E peptide binding, activator screen; normalized activity (activation), % at 26.1 µM; AID 1259310; in the data active = normalized activity above about 1.9%;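 note: purified mutant Fbw7 with reduced substrate affinity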
Target sequence (Q969H0 whole entry, looked up): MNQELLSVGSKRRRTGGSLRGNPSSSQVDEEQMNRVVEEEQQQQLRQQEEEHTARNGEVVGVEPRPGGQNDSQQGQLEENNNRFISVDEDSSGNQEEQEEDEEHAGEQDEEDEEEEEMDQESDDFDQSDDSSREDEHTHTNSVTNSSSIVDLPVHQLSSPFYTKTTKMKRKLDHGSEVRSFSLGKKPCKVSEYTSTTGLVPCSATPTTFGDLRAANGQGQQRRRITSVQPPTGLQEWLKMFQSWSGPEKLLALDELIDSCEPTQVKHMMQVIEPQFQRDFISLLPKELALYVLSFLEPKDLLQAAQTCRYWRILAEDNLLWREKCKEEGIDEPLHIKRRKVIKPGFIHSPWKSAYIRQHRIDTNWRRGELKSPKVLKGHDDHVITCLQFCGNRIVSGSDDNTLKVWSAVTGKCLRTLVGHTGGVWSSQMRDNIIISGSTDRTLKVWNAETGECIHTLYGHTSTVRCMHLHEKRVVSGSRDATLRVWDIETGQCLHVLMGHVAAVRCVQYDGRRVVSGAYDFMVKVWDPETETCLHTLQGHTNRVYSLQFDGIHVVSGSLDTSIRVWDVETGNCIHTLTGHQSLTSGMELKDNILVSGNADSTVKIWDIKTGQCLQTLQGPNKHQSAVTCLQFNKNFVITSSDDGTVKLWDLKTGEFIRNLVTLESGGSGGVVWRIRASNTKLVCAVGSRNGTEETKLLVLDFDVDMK
GPR151 ag: activators of human GPR151 | Q8TDV0 | PathHunter beta-arrestin GPR151 cells, luminescence | activation, % at 11.2 µM | 1% of 650,000 active; in the data active = activation above about 4.9%;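 note: 0% = median of compound wells and 100% = cells with positive control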
MITF confirm: human MITF inhibition, confirmation | 16% of 4,700 active | inhibition, % at 2.6 µM | shares compounds with MITF primary | AlphaScreen MITF homodimerization, biotin/His-MITF beads;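 active = inhibition above a cutoff derived from the DMSO control wells, cut at about 28% in these data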;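 note: 0% = MITF dimer wells with DMSO only; inhibitors lower the bead chemiluminescence by keeping MITF from dimerizing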
AS interf DR: optically interferes with AlphaScreen signal in dose response. 6% of 480 active. IC50, µM. shares compounds with MITF primary. AlphaScreen optical interference counterscreen, cell-free; call rule not given here
AS interf ctr: optically interferes with AlphaScreen signal | LysRS AlphaScreen counterscreen, signal interference, triplicate | AID 1259376 | inhibition, % at 2.6 µM | 7.6% of 4,700 active | shares compounds with MITF primary;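 active = inhibition above a cutoff derived from the DMSO control wells, cut at about 30% in these data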
* = called active by the depositor; · = not tested or not shown. Sampled rows, rich in hits. Any-hit rate of the full collection: about 3.4%.

SMILES	MITF primary	TEAD-YAP inh	FBW7 activator	GPR151 ag	MITF confirm	AS interf ctr	others
CCOc1cc(CN2CCN(Cc3ccc(SC)cc3)CC2)ccc1OC	54*	25	0	-1	0	3
O=C(Nc1ccccc1)c1ccc(NC(=O)c2ccccc2Br)cc1	1	-24	0	1	·	·
CCOC(=O)C1C(c2ccc(C)o2)NC(=S)NC1(O)C(F)(F)F (centres undefined)	21	7	0	0	·	·
CCCCn1c(SCc2cccc([N+](=O)[O-])c2)nc2ccsc2c1=O	-15	2	0	1	·	·
CCOC(=O)c1ccc(NC(=O)CCOc2ccccc2)cc1	75*	1	0	1	7	8
CC1CCCC(N2CCN(C(=O)c3cccc(Cl)c3)CC2)C1 (centres undefined)	51*	-4	0	1	-3	-2
O=C1c2ccc([N+](=O)[O-])cc2C(=O)N1c1ccc(Br)c2cccnc12	12	8	0	-1	·	·
Cc1ccc(SCCNCC(C)O)cc1 (centres undefined)	47	-6	0	0	·	·
CN1CCN(CC(=O)Nc2nc3ccccc3s2)CC1	51*	-15	0	0	7	14
CCc1ccc(OCC(=O)Nc2sc3c(c2C(=O)OC)CCCC3)cc1	-6	7	0	1	·	·
Cc1ccc(O)c(NC(=O)c2cc(-c3cccnc3)on2)c1	8	-22	0	-2	·	·
COc1ccc(NC(=O)NNC(=O)c2cc(C3CC3)nc3ccccc23)c(OC)c1	61*	-2	0	1	6	20
Cc1c(NC(=O)Nc2cccc(Cl)c2)cccc1[N+](=O)[O-]	27	-11	0	1	·	·
COCCCNC(=O)C(C)C1Sc2ccccc2N(Cc2ccc(C)cc2)C1=O (centres undefined)	-6	-3	0	-1	·	·
C=CCn1c(SCC(=O)O)nc2sc(C)c(C)c2c1=O	81*	0	0	-1	4	23
O=[N+]([O-])c1cccc(CN2CCC(N3CCN(c4ccccc4)CC3)CC2)c1	74*	2	0	0	1	4
O=C(O)CCCC[C@@H]1SC[C@@H]2NC(=O)N[C@@H]21	122*	·	-1	0	124*	100*
COc1ccc(S(=O)(=O)N2CCC(N3CCN(c4ccccc4F)CC3)CC2)cc1	52*	9	0	0	7	-1
CCCCn1c(O)c(C2=c3ccccc3=NC2=O)c2ccccc21	26	13	0	-2	·	·
O=[N+]([O-])c1ccc(OCCCN2CCCCCC2)cc1	30	7	0	0	·	·
CCN(CC(=O)Nc1cccc(OC)c1)CC(=O)Nc1ccc(C)cc1Cl	62*	8	0	2	4	18
Cc1cc(C)cc(Cn2c(NCCCN3CCOCC3)cc(=O)n(C)c2=O)c1	70*	-6	0	1	11	19
O=C1c2ccccc2C(=O)N1OS(=O)(=O)c1ccccc1	-2	-6	0	0	·	·
CC(C)n1cnc2c(Nc3ccccc3)nc(Nc3ccc(C(F)(F)F)cc3)nc21	9	-8	0	1	·	·
Cc1cccc(OCC(=O)Nc2cc(C)c(C)cc2O)c1	98*	-2	0	0	-12	3
SMILES	MITF primary	TEAD-YAP inh	FBW7 activator	GPR151 ag	MITF confirm	AS interf ctr	others
Nc1nc(Nc2cnccn2)nc2nc[nH]c12	13	5	0	-2	·	·
O=C(NCc1cccs1)c1nc2c(nnn2Cc2ccc(F)cc2)c(=O)[nH]1	9	0	0	0	·	·
CSc1ccc(Cl)c(C(=O)OCC(=O)c2ccc3c(c2)OCCO3)c1	-2	4	0	2	·	·
O=S(=O)(Cc1ccccc1)N1CCN(C2CCN(Cc3ccccc3)CC2)CC1	65*	-10	0	0	-7	0
CCN1CCN(CC(=O)NCc2ccccc2OC)CC1	99*	-6	0	-1	3	13
COCCC(=O)Nc1ccc2c(c1)CN(Cc1cccc(SC)c1)CC2	7	5	0	0	·	·
O=C(C1CCCN(Cc2ccc(Br)cc2)C1)N1CCCCC1 (centres undefined)	60*	12	0	0	7	-3
COc1ccc(OC)c(CN2CCN(Cc3ccccc3F)CC2)c1	77*	-6	0	2	-4	-2
N#CC(C#N)=C(N)/C(C#N)=C/c1ccc([N+](=O)[O-])o1	84*	5	-1	1	67*	6	AS interf DR=>6.5
CC(=O)Nc1ncc(Cc2ccccc2F)s1	10	0	0	0	·	·
CCOC(=O)Cc1[nH]nc2c1C(c1ccccc1Cl)C(C#N)=C(N)O2 (centres undefined)	1	-2	0	1	·	·
O=C(NNC(=S)NCC1CCCO1)C(Sc1ccccc1)c1ccccc1 (centres undefined)	2	1	2.2*	1	·	·
Cc1ccc(CN2CCN(S(=O)(=O)c3ccccc3)CC2)cc1	71*	-3	1	3	-5	5
CC1(C)Oc2ccc(C(=O)NC3CC3)cc2N(Cc2ccccc2F)C1=O	-8	4	0	1	·	·
COc1ccc2cc(C(=O)CBr)ccc2c1	16	2	0	5	·	·
O=C(C1CCCN(Cc2cccc([N+](=O)[O-])c2)C1)N1CCCCCC1 (centres undefined)	69*	5	0	0	13	16
CC(C)N1CCN(C(=O)c2ccco2)CC1	51*	3	0	0	2	1
NC(CSC1CCCCO1)C(=O)O (centres undefined)	-8	-15	0	1	·	·
COc1cc(/C=C2/C(=O)NN(c3cccc(C)c3)C2=O)cc([N+](=O)[O-])c1O	3	3	0	-1	·	·
COc1ccc(CCNc2ccc(Cl)cn2)cc1OC	97*	-10	0	-1	-12	-6
CCc1nnc(N/N=C/c2cn[nH]c2-c2ccc(F)cc2)n1N	-12	0	0	-1	·	·
CC(NCC(O)CO)c1ccc(-n2ccnc2)cc1 (centres undefined)	81*	-2	0	0	11	11
Cc1ccc(N2C(=O)N(CC(=O)Nc3ccccc3C(F)(F)F)C(=O)C2C)cc1 (centres undefined)	-3	-4	0	2	·	·
O=C(NCCN1CCOCC1)c1cccc(CN(C(=O)c2nc3ccc(-c4cn[nH]c4)cc3s2)C2CC2)c1	66*	15	2	1	73*	6	AS interf DR=>6.5
Cc1cc(/C=C(\C#N)c2nc3ccccc3[nH]2)c(C)n1C1CC1	-1	-30	0	2	·	·
COc1cc(CN2CCN(Cc3ccccc3)CC2)cc(OC)c1O	79*	4	0	-2	-35	0
Cc1cc2c(cc1C)NC(CC(N)=O)C(=O)N2 (centres undefined)	-1	2	0	1	·	·

Bioassay records: PubChem BioAssay, The Scripps Research Institute Molecular Screening Center
